Test results from PubChem BioAssay (Tox21).
“And” between values parts separate entries of the source, which are not always exact repeats. Equal entries are not always repeated. Records with an inconclusive call do not appear. A call without a number means that no potency is given here. The source made the active and inactive calls. Unless noted, calls come from the whole dose curve.

Key:
[1] = Nuclear factor erythroid 2-related factor 2/antioxidant responsive element (Nrf2/ARE) small molecule agonists: luciferase reporter gene qHTS assay in human keratinocytes (AID 1919969); note: nearly all actives have a fitted effect of over 35% in size; note: potency is the fitted concentration of half-maximal effect
[2] = target: Gonadotropin-releasing hormone receptor (Homo sapiens) (UniProt P30968); assay: Human gonadotropin-releasing hormone receptor (GnRHR) small molecule agonists, calcium flux assay in GnRHR-HEK293 cells (AID 1920063); note: nearly all actives have a fitted effect of over 35% in size
Procedure, shortened: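 Agonist activity was measured as intracellular calcium flux in HEK293 cells engineered to stably express human GnRHR. After dye loading for 1 hour at 37 C, compounds in DMSO were added and fluorescence was followed for 3 minutes.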

[3] = target: KiSS-1 receptor (Homo sapiens) (UniProt Q969F8); assay: Human kisspeptin (KISS1R) small molecule agonists, calcium flux assay in KISS1R-HEK293 cells (AID 1920064; active = well fitted activation curve with a large enough effect in the repeat runs)
Procedure, shortened: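 Agonist activity is monitored as intracellular calcium rise in engineered HEK293 cells carrying human KISS1R. Cells are dye-loaded for 1 h at 37 C before compound addition, and fluorescence is recorded for 3 min.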

[4] = G protein-coupled receptor (GPCR) small molecule agonists, calcium flux assay: HEK293 wild type cell line counter screen (AID 1920065)
Procedure, shortened: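 Seed cells, incubate 18 h (37 C, 5% CO2); add calcium dye, 1 h at 37 C; pin-transfer compounds, ATP control or DMSO; read fluorescence 480/540 nm each second for 3 min.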

[5] = p53 small molecule agonists, cell-based qHTS assay with rat liver microsomes (AID 1963578)
Procedure, shortened: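 Metabolic activation by rat liver microsomes and NADPH, each 0.5 mg/mL final, added right after compounds to p53RE-bla reporter cells (4,000/well, plated 5 h earlier). 16 h at 37 C, then LiveBLAzer substrate for 2 h at room temperature in the dark; fluorescence read-out.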

[6] = p53 small molecule agonists, cell-based qHTS assay with human liver microsomes: qHTS cell viability counter screen (AID 1963579); note: nearly all actives have a fitted effect of over 45% in size
Procedure, shortened: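 Metabolic activation used human liver microsomes and NADPH, both 0.5 mg/mL final, over 16 hours at 37 C on p53RE-bla cells (4,000/well). Cytotoxicity measured by CellTiter-Glo luminescence, 30 min at room temperature.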

[7] = p53 small molecule agonists, cell-based qHTS assay with rat liver microsomes: qHTS cell viability counter screen (AID 1963580); note: nearly all actives have a fitted effect of over 45% in size
Procedure, shortened: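 Cytotoxicity counter screen: intracellular ATP read by CellTiter-Glo luminescence in the p53 reporter wells. HCT-116 p53RE-bla cells were treated for 16 h at 37 C alongside rat liver microsomes and NADPH, each 0.5 mg/mL final.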

[8] = p53 small molecule agonists, cell-based qHTS assay (AID 1963582; active = well fitted activation curve with a large enough effect in the signal ratio in the repeat runs, not every such curve was filed as active; the % refers to the signal ratio; note: potency is the fitted concentration of half-maximal effect)
Procedure, shortened: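 Cells carrying a p53-responsive bla reporter are treated with test compounds for 16 h at 37 C; beta-lactamase activity is then detected with LiveBLAzer B/G FRET substrate after 2 h at room temperature.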

[9] = target: 5-hydroxytryptamine receptor 2A (Homo sapiens) (UniProt P28223); assay: 5-hydroxytryptamine receptor 2A (HTR2A) small molecule antagonists, cell-based qHTS assay (AID 1963586); note: nearly all actives have a fitted effect of over 45% in size
Procedure, shortened: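 CHO cells stably expressing human HTR2A were plated for 18 h at 37 C, then loaded with calcium dye for 1 h. Compounds were preincubated 5 min at room temperature before DOI (4 nM solution) was added. Kinetic fluorescence was read for 3 min.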

[10] = target: 5-hydroxytryptamine receptor 2A (Homo sapiens) (UniProt P28223); assay: 5-hydroxytryptamine receptor 2A (HTR2A) small molecule agonists, cell-based qHTS assay (AID 1963587); note: nearly all actives have a fitted effect of over 30% in size
Procedure, shortened: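 Kinetic calcium-flux fluorescence (2 min, 1 sec intervals) after compound addition in agonist mode. HTR2A-CHO cells were cultured 18 h, then dye-loaded 1 h at 37 C.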

[11] = target: Muscarinic acetylcholine receptor M1 (Homo sapiens) (UniProt P11229); assay: Cholinergic receptor muscarinic 1 (CHRM1) small molecule antagonists, cell-based qHTS assay (AID 1963588); note: nearly all actives have a fitted effect of over 40% in size
Procedure, shortened: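 Compounds were tested at 15 concentrations in three independent runs. Dye-loaded CHRM1-CHO cells were exposed 5 min at room temperature before stimulation by acetylcholine added at 50nM. Intracellular calcium was read kinetically on FDSS for 3 min.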

[12] = target: Muscarinic acetylcholine receptor M1 (Homo sapiens) (UniProt P11229); assay: Cholinergic receptor muscarinic 1 (CHRM1) small molecule agonists, cell-based qHTS assay (AID 1963589); note: nearly all actives have a fitted effect of over 35% in size
Procedure, shortened: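 Cells were plated and incubated 18 h at 37 C/5% CO2, loaded with calcium dye for 1 h at 37 C, then treated with compounds in DMSO. Fluorescence was recorded kinetically at 1 sec intervals.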

[13] = target: Beta-2 adrenergic receptor (Homo sapiens) (UniProt P07550); assay: Adrenergic beta2 receptor (ADRB2) small molecule antagonists, cell-based qHTS assay (AID 1963592); note: series mostly up to about 92 µM; nearly all actives have a fitted effect of over 50% in size
Procedure, shortened: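 Assay format: CHO-ADRB2 cells, 18-20hr seeding at 37C/5% CO2, then compound plus 1nM isoproterenol agonist mix for 0.5hr RT. Homogeneous time-resolved fluorescence cAMP detection after 1hr, expressed as 665/615 nm ratio.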

[14] = target: Beta-2 adrenergic receptor (Homo sapiens) (UniProt P07550); assay: Adrenergic beta2 receptor (ADRB2) small molecule agonists, cell-based qHTS assay (AID 1963593); note: potency is the fitted concentration of half-maximal effect;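 for activation: CHO cells stably overexpressing human ADRB2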
Procedure, shortened: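 CHO cells stably over-expressing ADRB2 were plated overnight at 37C, then dosed with compounds plus a stimulation mix containing 100uM IBMX and 25uM Ro-20-1724 for 0.5hr at room temperature. cAMP was measured by HTRF competition, 1hr.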

[15] = cAMP Responsive Elements (CRE) small molecule antagonists, cell-based qHTS assay (AID 1963591; active = well fitted inhibition curve with a large enough effect in the signal ratio in the repeat runs, not every such curve was filed as active; the % refers to the signal ratio)
Procedure, shortened: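 Cells (CRE-bla HEK 293T, DMEM with 10% dialyzed FBS and 25 mM HEPES) are seeded and incubated 18 h. Compounds are added with NKH477 agonist at 0.25 uM final for 3 h, then FRET substrate for 2 h.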

[16] = target: D(2) dopamine receptor (Homo sapiens) (UniProt P14416); assay: Dopamine D2 receptor (DRD2) small molecule agonists, cell-based qHTS assay (AID 1963594); note: nearly all actives have a fitted effect of over 35% in size
Procedure, shortened: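 cAMP accumulation in DRD2-HEK293 cells measured by HTRF after 1 h detection; compounds added 10 min before NKH477 (200nM […]) forskolin-analogue stimulation, 30 min at room temperature, with Ro20-1724 present at 0.1 mM final.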

[17] = target: D(2) dopamine receptor (Homo sapiens) (UniProt P14416); assay: Dopamine D2 receptor (DRD2) small molecule antagonists, cell-based qHTS assay (AID 1963595; active = well fitted inhibition curve with a large enough effect in the signal ratio in the repeat runs, with a control signal flat; the % refers to the signal ratio; note: potency is the fitted concentration of half-maximal effect)
Procedure, shortened: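 Antagonist mode in DRD2-HEK293 cells: after compound addition with 0.1 mM Ro20-1724, cells received quinpirole (12 nM) and NKH477 (200 nM) for 30 min at room temperature; HTRF cAMP read after 1 h detection.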

[18] = p53 small molecule agonists, cell-based qHTS assay: qHTS cell viability counter screen (AID 1963581); note: nearly all actives have a fitted effect of over 45% in size
Procedure, shortened: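 Viability was counter-screened in parallel with the p53 agonist reporter by measuring intracellular ATP luminescence in the same HCT-116 p53RE-bla wells after 16 h compound treatment at 37 C.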

[19] = cAMP Responsive Elements (CRE) small molecule agonists, cell-based qHTS assay (AID 1963590)
Procedure, shortened: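 Cells carrying a CRE-driven beta-lactamase reporter (HEK 293T) are seeded, incubated overnight (18 h), and treated with test compounds for 3 h at 37 C; reporter activity is then detected with a FRET substrate after 2 h at room temperature.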

Muscarinic acetylcholine receptor M1 (Homo sapiens), sequence (P11229 whole entry, looked up): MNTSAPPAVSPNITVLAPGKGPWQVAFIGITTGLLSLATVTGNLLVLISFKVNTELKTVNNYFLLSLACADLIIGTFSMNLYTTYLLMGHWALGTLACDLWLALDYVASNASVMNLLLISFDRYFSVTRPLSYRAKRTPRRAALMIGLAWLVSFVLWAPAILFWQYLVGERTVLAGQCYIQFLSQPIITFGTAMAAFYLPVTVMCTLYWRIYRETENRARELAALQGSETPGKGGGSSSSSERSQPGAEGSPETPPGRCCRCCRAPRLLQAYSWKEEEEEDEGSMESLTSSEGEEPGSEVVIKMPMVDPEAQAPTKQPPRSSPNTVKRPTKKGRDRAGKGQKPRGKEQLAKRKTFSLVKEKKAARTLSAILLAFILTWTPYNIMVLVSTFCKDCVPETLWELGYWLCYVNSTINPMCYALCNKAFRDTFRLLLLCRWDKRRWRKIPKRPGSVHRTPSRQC
D(2) dopamine receptor (Homo sapiens), sequence (P14416 whole entry, looked up): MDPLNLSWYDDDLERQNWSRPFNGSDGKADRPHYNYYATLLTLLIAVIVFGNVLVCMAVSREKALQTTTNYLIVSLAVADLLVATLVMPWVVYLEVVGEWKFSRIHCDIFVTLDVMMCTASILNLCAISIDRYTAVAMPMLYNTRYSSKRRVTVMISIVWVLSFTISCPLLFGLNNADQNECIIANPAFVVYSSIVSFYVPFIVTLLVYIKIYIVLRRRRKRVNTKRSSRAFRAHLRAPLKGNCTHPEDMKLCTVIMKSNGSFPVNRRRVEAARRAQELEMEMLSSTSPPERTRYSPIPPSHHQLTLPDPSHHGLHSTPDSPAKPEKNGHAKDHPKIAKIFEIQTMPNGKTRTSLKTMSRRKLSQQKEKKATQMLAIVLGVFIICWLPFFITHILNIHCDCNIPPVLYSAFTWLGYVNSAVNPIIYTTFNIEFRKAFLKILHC
5-hydroxytryptamine receptor 2A (Homo sapiens), sequence (P28223 whole entry, looked up): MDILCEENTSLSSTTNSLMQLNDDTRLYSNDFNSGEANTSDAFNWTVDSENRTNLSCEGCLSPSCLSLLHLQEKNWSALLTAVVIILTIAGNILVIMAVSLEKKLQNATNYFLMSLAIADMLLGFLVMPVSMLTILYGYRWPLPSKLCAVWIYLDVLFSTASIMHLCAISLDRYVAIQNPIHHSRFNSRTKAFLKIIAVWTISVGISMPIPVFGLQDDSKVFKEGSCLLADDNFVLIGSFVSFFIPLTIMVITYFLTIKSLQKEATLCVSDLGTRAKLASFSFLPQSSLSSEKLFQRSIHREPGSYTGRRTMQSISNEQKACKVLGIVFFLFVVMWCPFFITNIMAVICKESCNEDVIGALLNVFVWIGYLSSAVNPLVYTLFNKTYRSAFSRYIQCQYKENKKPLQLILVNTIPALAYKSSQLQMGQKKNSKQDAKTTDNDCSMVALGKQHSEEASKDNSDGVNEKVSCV
Beta-2 adrenergic receptor (Homo sapiens), sequence (P07550 whole entry, looked up): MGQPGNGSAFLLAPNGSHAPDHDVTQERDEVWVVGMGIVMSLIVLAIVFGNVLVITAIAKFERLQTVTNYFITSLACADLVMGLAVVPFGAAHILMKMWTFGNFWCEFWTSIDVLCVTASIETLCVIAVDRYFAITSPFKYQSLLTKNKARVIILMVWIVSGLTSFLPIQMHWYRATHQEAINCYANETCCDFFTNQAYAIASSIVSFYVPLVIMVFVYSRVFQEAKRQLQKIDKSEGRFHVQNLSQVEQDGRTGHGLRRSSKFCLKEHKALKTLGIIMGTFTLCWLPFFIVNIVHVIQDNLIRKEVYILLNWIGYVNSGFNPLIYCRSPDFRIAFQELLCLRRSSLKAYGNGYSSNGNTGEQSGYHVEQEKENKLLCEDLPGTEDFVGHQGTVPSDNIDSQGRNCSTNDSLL
KiSS-1 receptor (Homo sapiens), sequence (Q969F8 whole entry, looked up): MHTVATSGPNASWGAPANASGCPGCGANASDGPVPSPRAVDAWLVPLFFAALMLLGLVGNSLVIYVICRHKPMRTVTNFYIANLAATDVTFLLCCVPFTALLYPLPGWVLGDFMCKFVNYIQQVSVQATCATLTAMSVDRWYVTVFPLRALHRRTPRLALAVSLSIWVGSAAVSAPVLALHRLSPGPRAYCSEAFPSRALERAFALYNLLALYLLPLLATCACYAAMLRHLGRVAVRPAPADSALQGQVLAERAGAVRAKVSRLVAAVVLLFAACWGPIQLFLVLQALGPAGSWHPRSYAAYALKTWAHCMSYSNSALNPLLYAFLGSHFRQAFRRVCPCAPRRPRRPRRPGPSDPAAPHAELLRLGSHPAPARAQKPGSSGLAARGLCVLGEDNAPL
Gonadotropin-releasing hormone receptor (Homo sapiens), sequence (P30968 whole entry, looked up): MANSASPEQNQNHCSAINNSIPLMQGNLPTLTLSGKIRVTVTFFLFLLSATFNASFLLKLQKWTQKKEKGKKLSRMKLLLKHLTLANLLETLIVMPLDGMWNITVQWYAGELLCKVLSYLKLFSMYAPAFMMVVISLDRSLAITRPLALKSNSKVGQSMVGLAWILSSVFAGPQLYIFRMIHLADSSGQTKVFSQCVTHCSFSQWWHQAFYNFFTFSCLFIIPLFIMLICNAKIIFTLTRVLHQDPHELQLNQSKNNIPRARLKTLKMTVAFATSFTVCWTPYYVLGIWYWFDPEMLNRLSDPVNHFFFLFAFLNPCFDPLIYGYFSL

Row | Compound | Potency [1] | Potency [2] | Potency [3] | Potency [4] | Potency [5] | Potency [6] | Potency [7] | Potency [8] | Potency [9] | Potency [10] | Potency [11] | Potency [12] | Potency [13] | Potency [14] | Potency [15] | Potency [16] | Potency [17] | Potency [18] | Potency [19]
1 | CCC(C)(C)C(=O)OC1=C(c2ccc(Cl)cc2Cl)C(=O)OC12CCCCC2 | 9.69 µM (active) | inactive | inactive | inactive | inactive | inactive | inactive | inactive | inactive | inactive | inactive | inactive | inactive | inactive | – | – | – | – | –
2 | Nc1ccc(Cl)cc1C(=O)c1ccccc1 | inactive | inactive | inactive | inactive | inactive | – | – | – | – | – | inactive | inactive | inactive | – | inactive | inactive | inactive | – | –
3 | CCCN(CCC)c1c([N+](=O)[O-])cc(C(F)(F)F)cc1[N+](=O)[O-] | 19.3 µM (active) and 61.1 µM (active) | inactive | inactive | inactive | – | inactive | inactive | – | inactive | inactive | inactive | inactive | – | inactive | inactive | inactive | inactive | inactive | inactive
4 | CC(C)c1c(CN(C)C(C)Cc2ccccc2)n(C)n(-c2ccccc2)c1=O (configuration not stated) | inactive | inactive | inactive | inactive | inactive | – | inactive | inactive | – | inactive | inactive | inactive | inactive | – | – | inactive | inactive | inactive | –
5 | O=c1oc2ccccc2c(O)c1Cc1c(O)c2ccccc2oc1=O | inactive | inactive | inactive | inactive | inactive | – | – | 5 µM (active) | – | – | – | – | inactive | inactive | inactive | inactive | inactive | – | –
6 | CCNS(=O)(=O)C(F)(F)C(F)(F)C(F)(F)C(F)(F)C(F)(F)C(F)(F)C(F)(F)C(F)(F)F | 58.5 µM (active) | inactive | inactive | inactive | – | inactive | inactive | – | inactive | inactive | inactive | inactive | inactive | inactive | inactive | inactive | inactive | inactive | inactive
7 | CNC(=O)Oc1ccccc1C(C)C | inactive | inactive | inactive | inactive | – | inactive | inactive | inactive | inactive | inactive | inactive | inactive | – | inactive | inactive | inactive | inactive | inactive | inactive
8 | ClC1=C(Cl)[C@]2(Cl)[C@@H]3[C@@H](Cl)[C@H]4O[C@H]4[C@@H]3C1(Cl)C2(Cl)Cl | inactive | inactive | inactive | inactive | – | inactive | inactive | – | inactive | inactive | inactive | inactive | – | 61.1 µM (active) | – | – | – | inactive | –
9 | CC(C)(C)c1ccc(CCOc2ncnc3ccccc23)cc1 | inactive | inactive | inactive | inactive | – | inactive | inactive | – | inactive | inactive | inactive | inactive | inactive | – | inactive | inactive | inactive | inactive | inactive
10 | COC(C)(C)CCC[C@H](C)C/C=C/C(C)=C/C(=O)OC(C)C | 61.1 µM (active) | inactive | inactive | inactive | inactive | inactive | inactive | – | inactive | inactive | inactive | – | inactive | inactive | – | inactive | inactive | inactive | –
11 | CN1C[C@H](CNC(=O)OCc2ccccc2)C[C@@H]2c3cccc4c3c(cn4C)C[C@H]21 | inactive | inactive | inactive | inactive | inactive | inactive | inactive | – | – | – | – | – | – | – | – | inactive | 10.6 µM (active) | inactive | inactive
12 | COc1cccc2c1cc([N+](=O)[O-])c1c(C(=O)O)cc3c(c12)OCO3 | 12.2 µM (active) | inactive | inactive | inactive | inactive | inactive | – | – | inactive | inactive | inactive | inactive | inactive | – | – | inactive | – | inactive | –
13 | O=[N+]([O-])c1c2ccccc2cc2ccccc12 | 21.4 µM (active) | inactive | inactive | inactive | inactive | inactive | inactive | – | – | inactive | inactive | inactive | – | – | – | inactive | – | – | –
14 | COC(=O)/C=C(\C)OP(=O)(OC)OC | inactive | inactive | inactive | inactive | – | inactive | inactive | inactive | inactive | inactive | inactive | inactive | inactive | – | – | inactive | inactive | inactive | inactive
15 | O=C(O)c1cccc(Cl)c1 | inactive | inactive | inactive | inactive | – | inactive | inactive | – | inactive | inactive | inactive | – | inactive | – | inactive | inactive | inactive | inactive | inactive
16 | CN(C)C(=O)Oc1cc(OC(=O)N(C)C)cc(C(O)CNC(C)(C)C)c1 (configuration not stated) | inactive | inactive | inactive | inactive | inactive | inactive | – | inactive | – | – | – | – | inactive | – | inactive | – | inactive | inactive | inactive
17 | O=C(Nc1ccccc1)c1ccccc1I | inactive | inactive | inactive | inactive | – | inactive | inactive | – | inactive | inactive | inactive | inactive | inactive | – | inactive | inactive | inactive | inactive | inactive
18 | Fc1ccc(Oc2ccnc3cc(Cl)cc(Cl)c23)cc1 | 24.3 µM (active) | inactive | inactive | inactive | inactive | inactive | inactive | – | – | inactive | inactive | inactive | inactive | inactive | inactive | – | inactive | inactive | –
